A short description of this test: HT29 colon tumor cell growth inhibition, primary screen, imaging, high content imaging, 72 h, CellTiter-Glo (AID 772).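 As to condensed nuclei: condensed means nuclear area below control median minus 1.5 SD.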 The settings on record: HCS imaging cell count, at 10 µM, stronger effect = higher value; for condensed nuclei: measured here: percent cells with condensed nuclei. For orientation: Cellular ATP, detected with luciferase, serves as a proxy for viable cell number.

The mark [1] stands for this setting: measured here: ATP CellTiter-Glo viability.

The values that follow come from PubChem BioAssay AID772 (SRMLSC, 2007).

Out of some 3,300 compounds screened, about 20 (0.6%) were called active.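 The calls were made as follows: active = growth inhibition above 90%, meaning viable cell count cut by more than 90% versus vehicle controls; inactive = growth inhibition below 90%.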 Many of the other results were omitted from the sample, so actives are more common in it than they were.

On to `CC(=O)C1=C(O)C(=O)N(c2ccc(C(=O)O)cc2)C1c1ccccc1` (configuration not stated), for which the growth inhibition was -93.1% (inactive) and the condensed nuclei came to 4.2%. For the same molecule, the growth inhibition under setting [1] is -74.7%.
For `CCOc1cccc(-c2nnc3sc(-c4ccco4)nn23)c1`, in that order: -51.8% (inactive), 2.36% and -46.9%.
For `Cn1c(OCc2ccco2)nc2c1c(=O)n(Cc1ccc(Cl)c(Cl)c1)c(=O)n2C`, in that order: -4.69% (inactive), 6.05% and -10%.
Regarding `N#Cc1nc(COc2ccc(Cl)cc2)oc1N1CCN(Cc2ccccc2)CC1`, the growth inhibition was 85.7% (inactive) and the condensed nuclei came to 7.69%. For the same molecule, under setting [1], the growth inhibition is 70.5%.
For `C=CCOC(=O)C1=C(C)NC(SCC(=O)Nc2ccc(C)c(Cl)c2)=C(C#N)C1c1ccco1` (configuration not stated) the same measures were 81.3% (inactive), 10.5% and 81.8%.
For `Cc1ccc(SCc2nnc(N)s2)cc1` the same measures were -4.01% (inactive), 15.1% and 13.4%.
For `CCN(CC)c1ccc2cc(C(=O)Nc3ccccn3)c(=O)oc2c1`, in that order: 12.7% (inactive), 5.56% and -23.3%.
With `CN1CCN(c2ncnc3c2[nH]c2ccc(F)cc23)CC1`, the growth inhibition was 27.9% (inactive) and the condensed nuclei was 6.32%. Besides, the growth inhibition under setting [1] was 14.8%.
As for `C=CCOC(=O)C1=C(C)OC(N)=C(C#N)C1c1ccoc1` (configuration not stated), the growth inhibition was 45.6% (inactive) and the condensed nuclei is 6.32%. Further, the growth inhibition under setting [1] was found to be 21.7%.
For `CCN(CC)C(=O)C1CCN(c2ncnc3c2cnn3-c2ccc(C)cc2C)CC1`, in that order: 63.8% (inactive), 6.87% and 64.7%.
For the molecule `CCOc1cccc(-c2nnc3sc(-c4cc(OC)c(OC)c(OC)c4)nn23)c1`, the growth inhibition was -44.5% (inactive) and the condensed nuclei stood at 2.45%. For the same molecule, the growth inhibition under setting [1] is -50.4%.
As to `Clc1ccc(-n2ncc3c(NCc4cccs4)ncnc32)cc1`, the growth inhibition was -12.9% (inactive) and the condensed nuclei was 2.28%. The growth inhibition under setting [1] is -9.82%.
For `CCOC(=O)c1c(C)n(C)c2ccc(O)c(S(=O)(=O)c3ccccc3)c12` the same measures were 0.86% (inactive), 2.84% and -12.9%.
For `O=C(O)c1nsc(Cl)c1Cl` the same measures were -41.6% (inactive), 1.81% and -55.8%.
As to `N#Cc1c(N)nc(SCc2ccccn2)c(C#N)c1-c1cccs1`, the growth inhibition is 63.2% (inactive) and the condensed nuclei was determined as 5.56%. Moreover, the growth inhibition under setting [1] is 42.6%.
For `Cc1nc(Sc2cccn2C)c(C(F)(F)F)c(=O)[nH]1`, in that order: 26% (inactive), 1.74% and -42.6%.
`CCOc1ccc(-c2nc(C#N)c(N3CCN(CC)CC3)o2)cc1`: the growth inhibition was 33.8% (inactive) and the condensed nuclei stood at 5.03%. Also, the growth inhibition under setting [1] is -1.72%.
For `CC1(C)CC(=O)C2=C(C1)Oc1nc3ccccc3cc1C2C(C#N)C#N` (configuration not stated) the same measures were 92.5% (active), 0% and 71.1%.
Turning to `Cc1cc(=O)[nH]c(SCC(=O)c2ccccc2)c1C#N`, the growth inhibition is 27.9% (inactive) and the condensed nuclei was 2.93%. Also, under setting [1], the growth inhibition is -16.6%.
For `CN1C(=O)N(c2ccccc2)C(Nc2nncs2)C1(C)C` (configuration not stated), in that order: -44.1% (inactive), 5.92% and -46.4%.
For `CCOC(=O)c1[nH]c2ccc(OC)cc2c1NC(=O)CCN1CCC(C)CC1`, in that order: 7.19% (inactive), 9.76% and 8.59%.
For `COc1cc2nc(N3CCN(C(=O)C4COc5ccccc5O4)CC3)nc(N)c2cc1OC` (configuration not stated), in that order: 96% (active), 21.8% and 83.5%.
With `CCCCc1c(C)c2ccc(OCC(C)=O)cc2oc1=O`, the growth inhibition is -30.8% (inactive) and the condensed nuclei turned out to be 2.85%. Under setting [1], the growth inhibition was -58.8%.
For `COC(=O)C1=C(C)N=C2SC(C)C(=O)N2C1/C=C/c1ccccc1OC` (configuration not stated), in that order: -57.1% (inactive), 1.79% and -59.2%.
For `O=C(O)c1cc2sccc2s1` the same measures were 33% (inactive), 8.44% and -8.08%.
In the case of `COc1cccc(OC)c1OCCN1CCN(C(=O)c2ccco2)CC1`, the growth inhibition was 18.1% (inactive) and the condensed nuclei is 3.57%. In addition, the growth inhibition under setting [1] was 7.71%.
For `COC(=O)c1ccccc1NC(=O)C1COc2ccccc2O1` (configuration not stated) the same measures were 16.2% (inactive), 13.5% and 13.5%.
For `Cc1nc2sccn2c(=O)c1CCN1CCC(=C(c2ccc(F)cc2)c2ccc(F)cc2)CC1`, in that order: 93.1% (active), 24.1% and 84.8%.
Consider `Cc1ccc2[nH]c3c(N4CCOCC4)ncnc3c2c1`, for which the growth inhibition is -53.8% (inactive) and the condensed nuclei was 5.07%. Further, under setting [1], the growth inhibition is -45.3%.
With `CCN(CC)CCN1C(=O)C(=O)/C(=C(/O)c2c(C)[nH]c(C(=O)OC)c2C)C1c1cccc(OC)c1` (configuration not stated), the growth inhibition was -109% (inactive) and the condensed nuclei stood at 4.61%. Further, under setting [1], the growth inhibition is -54.7%.
`O=C1C(=O)N(Cc2cccnc2)C(c2ccccn2)/C1=C(/O)c1ccc(Br)cc1` (configuration not stated): the growth inhibition is -60.8% (inactive) and the condensed nuclei was 3.93%. In addition, the growth inhibition under setting [1] was -51.9%.
For `Cc1c(CCC#N)c(N2CCN(C3CCCCC3)CC2)n2c(nc3ccccc32)c1C#N` the same measures were 32.8% (inactive), 10.6% and -4.95%.
For `Cc1cc2c(c(=O)o1)C(CC(C)C)C(C#N)=C(N)O2` (configuration not stated), in that order: 18.4% (inactive), 2.71% and -9.11%.
For `COc1ccc(Cn2c(CCCO)nc3ccccc32)cc1OC`, in that order: 32.8% (inactive), 5.26% and 6.64%.
Turning to `Cc1nc(/N=C(\N)Nc2ccccc2)nc2ccccc12`, the growth inhibition was -39.5% (inactive) and the condensed nuclei came out at 3.28%. In addition, the growth inhibition under setting [1] was determined as -11.8%.
For `CCCCCCc1cc2cc(-c3nnc(-c4ccccc4O)o3)c(=O)oc2cc1O`, in that order: 23.4% (inactive), 4.18% and 12.5%.
For `c1ccc(Cc2nnc3n2CCCCC3)cc1`, in that order: -43.5% (inactive), 1.7% and -46.4%.
Regarding `C=CCc1cccc(CNc2nc3ccccc3n2C(C)C)c1O`, the growth inhibition was 95.1% (active) and the condensed nuclei worked out at 14.6%. Besides, the growth inhibition under setting [1] was 88.3%.
For `CC1(C)CC(=O)C2=C(C1)OC(N)=C(C#N)C2C1C=CCCC1` (configuration not stated), in that order: 59.5% (inactive), 3.5% and 32.2%.
